E coli Lon inh: E. coli protease La inhibition; P0A9M0; purified E. coli Lon protease, fluorescence polarization; inhibition, % at 7.94 µM; 0.42% of 360,000 active; in the data active = inhibition above about 13%, passing the limit was not always enough
Target sequence (P0A9M0 whole entry, looked up): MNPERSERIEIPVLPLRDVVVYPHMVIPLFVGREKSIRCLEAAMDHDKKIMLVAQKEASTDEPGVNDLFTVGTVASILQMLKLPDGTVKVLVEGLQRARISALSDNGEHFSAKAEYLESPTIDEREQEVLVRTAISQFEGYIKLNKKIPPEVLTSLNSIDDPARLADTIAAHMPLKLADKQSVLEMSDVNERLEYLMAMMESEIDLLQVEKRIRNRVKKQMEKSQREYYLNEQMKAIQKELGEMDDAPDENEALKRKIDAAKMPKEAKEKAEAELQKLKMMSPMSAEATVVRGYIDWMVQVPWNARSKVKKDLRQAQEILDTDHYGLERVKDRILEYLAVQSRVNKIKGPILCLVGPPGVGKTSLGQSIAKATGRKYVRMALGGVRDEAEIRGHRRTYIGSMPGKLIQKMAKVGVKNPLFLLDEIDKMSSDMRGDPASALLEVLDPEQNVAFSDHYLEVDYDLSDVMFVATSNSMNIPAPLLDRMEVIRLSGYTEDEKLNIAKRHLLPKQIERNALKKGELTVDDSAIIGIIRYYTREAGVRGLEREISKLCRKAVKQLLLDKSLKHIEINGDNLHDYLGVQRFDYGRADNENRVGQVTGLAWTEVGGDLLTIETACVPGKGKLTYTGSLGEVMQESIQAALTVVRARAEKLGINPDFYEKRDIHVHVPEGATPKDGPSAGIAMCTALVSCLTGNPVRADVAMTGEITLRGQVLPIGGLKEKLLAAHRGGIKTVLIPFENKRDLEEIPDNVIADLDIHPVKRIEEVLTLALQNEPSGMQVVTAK
C-LANA FP: inhibitors of KSHV LANA C-terminal domain DNA binding; MBP-C-LANA/FAM-LBS DNA binding, fluorescence polarization; inhibition, % at 9 µM; 0.078% of 340,000 active;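 active = highest replicate inhibition at or above 60% at 9 µM, even if other replicates fall short; inactive = all replicates below 60% inhibition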
Cardiac RTF inh: cardiac RTF calcium desensitization; inhibition, % at 7.15 µM; P19429+P45379; 0.12% of 340,000 active; IANBD-labeled cardiac RTF, Ca2+ fluorescence;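 active = inhibition above the mean inhibition of all tested compounds plus 3 SD, cut at about 17% in these data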;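 note: assay run at fixed EC70 calcium of 1.6 mM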
Keap1-Nrf2 PPI: inhibitors of human Keap1-Nrf2 protein-protein interaction | AID 504523 | 0.15% of 340,000 active | Q14145 | inhibition, % at 9.4 µM | Keap1 Kelch-Nrf2 peptide fluorescence polarization, 1536-well; in the data active = inhibition above about 12%;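 note: human Keap1 Kelch domain with fluorescein labeled Nrf2 9mer peptide probe; higher means more block of Keap1 binding to Nrf2 peptide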
RTF Ca sens act: increases calcium sensitivity of human cardiac regulated thin filaments. P19429+P45379. IANBD-labeled TnC RTF fluorescence at EC20 calcium; 0% EC20 calcium, 100% full calcium. activation, % at 7.2 µM. 0.24% of 340,000 active. AID 493008;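 active = activation above the mean over all tested compounds plus 3 SD, cut at about 30% in these data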;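 note: rise in fluorescence read as greater calcium sensitivity of cardiac thin filaments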
eLon confirm: confirmation of E. coli Lon protease inhibitors. shares compounds with E coli Lon inh. purified E. coli Lon, fluorescence polarization. inhibition, % at 7.94 µM. 31% of 1,400 active. AID 602230; in the data active = inhibition above about 16%
Hits are given with their value; 0 = inactive; - = not tested or not shown; + = active, no number; ! = not active in a repeat. Compounds with a hit are over-represented: about 0.82% of the library has one in this group of screens.

SMILES	E coli Lon inh	C-LANA FP	Cardiac RTF inh	Keap1-Nrf2 PPI	RTF Ca sens act	eLon confirm
O=C(CN1C(=O)C2CC=C(Cl)CC2C1=O)NCc1ccccc1 (stereo unspecified)	34.3	0	0	0	0	38.4
COc1ccc(S(=O)(=O)Nc2ccc(F)cc2)cc1N(C)S(=O)(=O)c1ccc(Cl)cc1	16	0	0	0	0	41
Cc1ccc(-c2nnc(N3CCN(C(=O)Cn4c(=O)n(C)c5ccccc54)CC3)c3ccccc23)cc1	24	0	0	0	0	0
F[B-](F)(F)c1cncc2ccccc12	41.5	0	0	0	0	38.3
CCN1CCN(Cc2ccc(NC(=O)c3ccc(C)c(NC(=O)c4cccc5[nH]ccc45)c3)cc2C(F)(F)F)CC1	12.8!	0	0	0	0	0
CCCCOC(=O)Nc1cc(C)c(Cl)cc1OC	34	0	0	0	0	0
O=C(COC(=O)c1ccccc1C(=O)N1CCN(c2ccccc2)CC1)Nc1ccc(F)cc1	22	0	0	0	0	0
COc1ccc(NC(=O)CN(C)C(=O)C(Sc2ccccc2)c2ccccc2)cc1 (stereo unspecified)	0	0	0	0	0	-
O=C(CCN1C(=O)C2CC=C(Cl)CC2C1=O)N1CCCCC1 (stereo unspecified)	29.2	0	0	0	0	52.2
Cc1nn(-c2ccc(F)cc2F)c(=O)c2noc(C)c12	0	0	0	0	0	-
COc1ccc2c(c1)[n+](=O)c(C(C)=O)c(C)n2[O-]	0	0	0	0	0	-
CCCCC1=CC2=C(c3ccco3)C(=O)C(C)(OC(=O)c3ccc(OC)cc3)C(=O)C2=CN1CC(C)C (stereo unspecified)	0	0	0	0	0	-
C=CC[C@H](CC(=O)N(CCO)Cc1ccccc1)C(=O)N[C@@H](C)COC(=O)[C@H](CC=C)CC(=O)OC(C)(C)C	0	0	0	0	0	-
COc1cccc(NC(=S)N2CCN(c3ccccn3)CC2)c1	+	0	0	0	0	0
CCN(c1ccc(NC(=O)COC(=O)C2CCN(c3ccc(C(F)(F)F)cn3)CC2)cc1)C(C)C	0	0	0	0	0	-
O=C1CCNc2ccc(-c3ccccc3)cc21	73	84	0	24	64	+
O=S(=O)(c1ccccc1F)N1CCN(Cc2cc3c(cc2Br)OCCO3)CC1	0	0	0	0	0	-
O=C(Cn1cc(C(F)(F)F)ccc1=O)N1CCCc2ccccc21	0	0	0	0	0	-
CCOc1cc(C2C(C#N)=C(N)OC3=C2C(=O)CC(C)(C)C3)cc([N+](=O)[O-])c1O (stereo unspecified)	0	0	0	0	0	-
O=C1C=C(Nc2ccccc2O)c2ccccc2C1=O	43	0	0	0	0	0
NC(=O)CSc1cn(Cc2cccc(F)c2)c2ccccc12	25.5	0	0	0	0	0
Cn1c2ccccc2c(=O)c2ccc(NCCc3cccs3)cc21	92	0	0	0	0	23
COc1ccc(NS(=O)(=O)c2ccc(Br)cc2)cn1	0	0	0	0	0	-
COc1ccc(CNC(=O)[C@H](CCSC)NC(=O)N2CCn3c2nc2ccccc23)cc1	0	0	0	0	0	-
O=C(CCCn1c(=O)c2sccc2n(Cc2cc(=O)n3ccccc3n2)c1=O)NCc1ccco1	15	0	0	0	0	0
SMILES	E coli Lon inh	C-LANA FP	Cardiac RTF inh	Keap1-Nrf2 PPI	RTF Ca sens act	eLon confirm
CCc1ccccc1NC(=O)CCS(=O)(=O)c1ccc(Br)cc1	0	0	0	0	0	-
C=CC[C@H](CC(=O)N(CCO)Cc1ccccc1)C(=O)N[C@H](COC(=O)[C@@H](CC=C)CC(=O)OC(C)(C)C)c1ccccc1	20	0	0	0	0	0
CN(C)S(=O)(=O)c1ccc(Cl)c(C(=O)NNC(=O)Cc2nc3ccccc3n2C)c1	+	0	0	0	0	0
CCOc1ccccc1/C=N/NC(=O)C[n+]1ccccc1	0	0	0	0	0	-
Cc1ccc(C)c(N2CCN(C(=O)CCCn3ncn4c(cc5occc54)c3=O)CC2)c1	0	0	0	0	0	-
CCCCC1=CC2=C(c3ccco3)C(=O)C(C)(OC(=O)c3ccc(OC)cc3)C(=O)C2=CN1c1ccc(OC)cc1 (stereo unspecified)	0	0	0	0	0	-
Cc1c(C)n(C)c2ccc(C(=O)NCCCN3CCOCC3)cc12	56.5	0	0	0	0	0
Cc1cc2cc(CCNC(=O)c3ccc(C)c([N+](=O)[O-])c3)c(=O)[nH]c2cc1C	0	0	0	0	0	-
CC(C)Cn1c(=O)c(C(=O)Nc2cnccn2)c(O)c2ccccc21	0	0	0	0	0	-
S=C(Nc1ccc2nc(-c3ccccn3)c(-c3ccccn3)nc2c1)N1CCOCC1	20	0	0	0	0	0
Oc1c(N=Nc2ccc(F)cc2)ccc2ccccc12	0	0	0	0	0	-
CCCCn1c(NC(C)=O)c(C#N)c2nc3ccccc3nc21	23	0	0	0	0	0
Cc1ccc(OCc2cc(C(=O)N(C)CCc3ccccn3)no2)cn1	0	0	0	0	0	-
COc1cccc2cc(-c3nc(-c4cccs4)cs3)c(=O)oc12	0	0	0	0	0	-
Cc1ccc(-c2nc3ncccc3o2)cc1NC(=O)c1cccnc1	30.6	0	0	0	0	0
O=c1oc2ccccc2c(O)c1Sc1c(O)c2ccccc2oc1=O	28	0	0	0	0	35
O=C(O)c1cccc(N/N=C/c2ccc(OC(F)(F)F)cc2)c1	0	0	0	0	0	-
CCc1nc2ccc(C(=O)N3CCN(C)CC3)cn2c1N(C)CCC(C)C	0	-	-	-	-	-
Cc1ccc(C)c(S(=O)(=O)N2CCN(C(=O)CN3C(=O)C4CC=CCC4C3=O)CC2)c1 (stereo unspecified)	0	0	0	0	0	-
FC(F)(F)c1nc2nc(Cl)c(Cl)nc2n1CCCN1CCOCC1	31.1	-	-	-	-	0
Cc1c(C)n(C)c2ccc(C(=O)NCCCN3CCCC3)cc12	0	0	0	0	0	-
O=C(COC(=O)c1cc2ccccc2cc1O)NC1CCCCC1	26	0	0	0	0	0
COCCn1nc2cc(C(=O)NCc3cc(C(F)(F)F)cc(C(F)(F)F)c3)ccc2c1OC	20.9	0	0	0	0	0
CC(C)N(C(=O)[C@H]1C[C@H](CC(=O)NCC23CC4CC(CC(C4)C2)C3)C(=O)N2CCc3c([nH]c4cc(CCC(=O)N(C)C)ccc34)[C@]12C)C(C)C	0	0	0	0	0	-
COc1cc(C(CC(=O)N2CCCC2)c2c(OC)cc(OC)c3ccc(=O)oc23)cc(OC)c1OC (stereo unspecified)	37.0	0	0	0	0	0
O=S(=O)(c1ccccc1)N1CCN(Cc2ccccc2)CC1	0	0	0	0	0	-
O=C(COC(=O)COc1ccc(Cl)cc1)NC1CCCCCC1	0	0	0	0	0	-
N#Cc1ccccc1NC(=O)COC(=O)c1ccc(F)cc1F	16.5	0	0	0	0	0

Compound activity deposited in PubChem BioAssay by several laboratories.
